Insulin prom inh – TRM-6 insulin promoter activity inhibition; TRM-6 cells (human fetal islet line), insulin promoter-eGFP reporter, imaging; reporter expression induced with tamoxifen; inhibition, % at 2 µM; actives 0.9% (n = 130,000);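 active = inhibition above the mean plus 3 SD, with well images judged a real hit on visual review, cut at about 60% in these data, passing the limit was not always enough; inconclusive = inhibition over the cutoff but images rejected on review; inactive = inhibition not above the cutoff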
L major viab – Leishmania major promastigote growth inhibition; Leishmania major promastigotes, resazurin fluorescence viability; inhibition, % at 10 µM; actives 9% (n = 200,000); in the data active = inhibition above about 50%;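 also: promastigotes grown with compound for 44 hours at 28 °C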
Autophagy HCS – autophagy modulation, high-content screen; MEF GFP-LC3 puncta imaging; test concentration mostly 10 µM; calls only at 10 µM (by protocol); actives 0.98% (n = 190,000);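 active = percentage of spot-positive cells more than 3 SD above its plate mean, without a fluorescence outlier flag or 80% toxicity; inconclusive = no clear call, values can overlap the other calls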
Ins promoter up – MIN6 insulin promoter up-regulation; z-score at 5 µM; actives 0.3% (n = 190,000); AID 1625; MIN6 insulin promoter-GFP reporter, high-content imaging; hits give high values;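 active = z-score above 3 at 5 µM with at least 500 cells counted in the well; inconclusive = wells under 500 cells, flagged as cytotoxic or low count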
WT yeast gro inh – growth inhibition of WT yeast, mitochondrial fusion screen; inhibition, % at 10 µM; mitochondrial fusion phenotypic screen, WT strain; AID 1362; actives 2.1% (n = 190,000); in the data active = inhibition above about 58%; tested in S. cerevisiae
Hits are given with their value; i = inactive; ? = inconclusive; nt = no result given; + = active, no number. This is a sample that favours compounds with a hit; in the whole collection about 11% have one here.

SMILES	Insulin prom inh	L major viab	Autophagy HCS	Ins promoter up	WT yeast gro inh
O=C(/C=C/c1cccc([N+](=O)[O-])c1)NCCSCc1cccc(Cl)c1	i	i	i	i	i
COC(=O)c1ccc(-n2c(C)cc(C(=O)COC(=O)CNS(=O)(=O)c3ccc(C)cc3)c2C)cc1	i	i	i	nt	i
O=C(Nc1ccc(Cl)cc1)N(Cc1cccnc1)Cc1ccco1	i	92	i	i	i
CC(=O)N1CCN(C(=O)c2cc(C)nc3ccccc23)CC1	70.6	i	i	i	i
CCn1c(C)nc2cc(C(=O)N/N=C/c3ccccc3)ccc21	nt	i	i	i	i
C=CCN(c1ccccc1)S(=O)(=O)c1cccc(C(=O)OCC(=O)NC2CC2)c1	i	i	+	i	i
Cc1ccc(NC(=O)N(Cc2cccnc2)Cc2ccco2)cc1C	i	92	i	i	i
Cc1ccc(-c2nnn(CC(=O)N(c3ccccc3F)C(C(=O)NC3CCCC3)c3ccco3)n2)o1 (centres undefined)	nt	i	i	i	i
COc1cnc(SCc2c(Cl)cccc2Cl)nc1Cl	i	i	+	nt	i
COc1ccc(C(=O)C(Sc2nnc(C)c(=O)[nH]2)c2ccc(OC)cc2)cc1 (centres undefined)	nt	nt	nt	i	nt
CCOc1ccc(S(=O)(=O)NN2Cc3ccccc3C2=N)cc1	i	i	i	i	i
CCOC(=O)Cc1csc(NC(NC(=O)OCC)(C(=O)OCC)C(F)(F)F)n1 (centres undefined)	i	i	i	nt	i
O=C(CNC(=O)c1ccc(S(=O)(=O)N2CCCC2)cc1)N/N=C/c1ccc(Cl)cc1Cl	nt	69	i	i	i
O=C(Nc1ccc(S(=O)(=O)N2CCCCC2)cc1)C1CCCN(C(=O)c2ccc(Cl)cc2)C1 (centres undefined)	i	56	i	i	i
Cn1c(=O)c2c(nc(N/N=C/c3ccc(OC(=O)c4ccco4)cc3)n2Cc2ccccc2)n(C)c1=O	i	61	i	i	i
O=C(CCc1ccccc1)Nc1nnc(-c2cccs2)o1	nt	57	i	i	i
Cc1ccc(NC(=S)N(Cc2cccs2)Cc2cc3cc(C)cc(C)c3[nH]c2=O)cc1	i	94.9	i	i	i
CC(Nc1ccccc1)C(=O)Nc1ccc(F)cc1 (centres undefined)	i	i	i	i	i
O=C(CSc1nc2ccccc2s1)N1N=C(c2cccs2)CC1c1ccc(F)cc1 (centres undefined)	i	i	i	i	i
O=C(C1CCN(C2CCN(C/C=C/c3ccccc3)CC2)CC1)N1CCOCC1	nt	59	i	i	i
CC12C(=O)N(c3ccc(OC(=O)c4ccco4)cc3)C(=O)C1C1c3ccccc3C2c2ccccc21 (centres undefined)	i	58	i	i	i
COc1ccc(-c2csc3nc(C)nc(N4CCC(C)CC4)c23)cc1OC	nt	90	i	i	63
COc1cccc(NC(=O)Nc2ccc3c(c2)N(C)C(=O)CS3)c1	i	59	i	i	i
OC1CCCN(Cc2cccc3ccccc23)C1 (centres undefined)	i	i	i	i	i
O=C(c1cc(Br)c(Br)s1)N1CCN(C/C=C/c2ccccc2)CC1	i	i	i	nt	64
SMILES	Insulin prom inh	L major viab	Autophagy HCS	Ins promoter up	WT yeast gro inh
C#CC[N+]1(CC#Cc2ccccc2)CCOCC1	i	i	i	i	i
CCc1cc(-c2n[nH]c(=S)n2CC)cs1	i	i	i	i	i
Cc1cc(N/N=C/c2ccc(O)cc2O)nc(-c2ccccc2O)n1	i	i	+	i	i
N#CC1(Cc2ccccc2)c2ccccc2C=CN1C(=O)c1ccccc1 (centres undefined)	i	82.2	i	i	i
O=C1N2c3ccccc3CCc3cccc(c32)C1(O)C(F)(F)F (centres undefined)	i	i	i	i	i
C=CCc1ccc(OCCCCN2CCC(C)CC2)c(OC)c1	nt	89	i	i	i
O=C(N/N=C/c1ccccc1C(=O)O)c1ccccc1Br	i	i	i	i	i
CCC(=NC(C)c1ccccc1)c1c(O)n(C)c(=O)n(C)c1=O (centres undefined)	81	i	i	i	i
CC(Sc1ccc(Cl)cc1)C(=O)Nc1ccccc1-c1ccccc1 (centres undefined)	i	i	i	i	74.5
CCOc1ccc(N2C(=O)CC(N3CCN(c4ccc(C(=O)c5ccncc5)cc4)CC3)C2=O)cc1 (centres undefined)	i	77	i	nt	nt
COCCOC(=O)C1=C(C)NC(=S)NC1/C=C/c1ccccc1 (centres undefined)	i	i	i	i	i
Cc1ccc(SC(C)C(=O)Nc2ccncc2)cc1 (centres undefined)	i	92.7	i	i	i
Cc1cccc(OCC(=O)N2CCN(C(=O)CCC3CCCC3)CC2)c1	nt	i	i	i	i
COc1cc(CN2CCCC(CO)(Cc3cccc(Cl)c3)C2)cc2c1OCO2 (centres undefined)	nt	73.1	i	i	i
C/C(=N\Nc1cc(C)nc(-c2ccccc2O)n1)c1ccccc1O	nt	nt	nt	i	nt
CCN(CC)S(=O)(=O)c1ccc(O)c(C(=O)OCC(=O)N2c3ccccc3CC2C)c1 (centres undefined)	nt	nt	nt	i	nt
Cc1ccc(S(=O)(=O)NC2=NCN(CCOC(=O)c3ccc([N+](=O)[O-])cc3)CN2)cc1	i	i	i	i	i
O=C1CSC(c2ccccc2F)N1c1cc(Cl)ccc1O (centres undefined)	i	i	i	i	i
Cc1ccc(C)c(NCC(O)c2ccccc2)c1 (centres undefined)	i	i	i	i	i
OCCC1CN(Cc2ccc(Oc3ncccn3)cc2)CCN1C1CCCC1 (centres undefined)	nt	i	i	i	i
Cc1cc(=O)[nH]c(=O)n1Cc1ccccc1	nt	i	i	i	i
CCC(C)C(NC(=O)c1ccccc1NC(=O)c1ccccc1)C(=O)N1CCOCC1 (centres undefined)	i	53	i	i	i
CNC(=S)NC1CC2CCC(C1)N2Cc1ccccc1 (centres undefined)	nt	85.7	i	i	i
COc1ccc2c(c1)c1nc3ccccc3nc1n2CC(=O)OC(C)C	i	i	+	nt	i
CCCn1nnc(NC(=O)c2ccc(Br)cc2)n1	79	i	i	i	i
SMILES	Insulin prom inh	L major viab	Autophagy HCS	Ins promoter up	WT yeast gro inh
Cc1cccc(N2CCN(C(=O)c3cc4n(n3)C(C(F)(F)F)CC(c3ccco3)N4)CC2)c1C (centres undefined)	nt	67	i	i	61
CC(=O)c1c(N2CCN(C)CC2)nc(=S)n(-c2cc(C)ccc2C)c1C	nt	i	i	i	i
COc1ccc(NS(=O)(=O)c2cccc(NC(=O)COc3ccc(OC)cc3)c2)cc1	nt	nt	nt	i	nt
CCCN1C(=O)/C(=C2\SC(N3CCCCC3)=NC2=O)c2ccccc21	nt	64	i	i	i
O=C(CSc1ccc(-c2ccco2)nn1)c1ccc(F)cc1	i	i	i	i	i
CCN(C(=O)CC(C)C)c1nnc(Cn2nnc3ccccc32)s1	i	i	i	i	i
COc1cccc(-c2cc(C(=O)Nc3cccnc3)no2)c1	i	i	i	i	i
Cc1nc(NC(=O)c2ccccc2)sc1-c1csc(Nc2ccc(Cl)cc2Cl)n1	i	53.9	i	nt	i
CC(C)(C)NC(=O)Cn1c(=O)oc2cc(S(=O)(=O)N3CCc4ccccc43)ccc21	nt	98	i	i	i
CN1/C(=C/C(=S)NC(=O)C2(C)CC2(Cl)Cl)C(C)(C)c2ccccc21 (centres undefined)	i	51	i	i	i
